High-throughput results (PubChem)
HTT-AS act = activates huntingtin-antisense promoter activity; HEK293 HTT-AS promoter firefly luciferase reporter, 24 h; response scale: percent change from vehicle, -100% = no light; Potency, µM (top dose mostly 57.5 µM), for the others: at the top dose activity change, positive = activation, hits mostly activators; 48,000 compounds, 0.24% hits; note: potency is the fitted concentration of half-maximal effect; nearly all actives have a fitted effect of over 55% in size
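Firefly luciferase signal from promoter-reporter HEK293 cells was scaled between vehicle (0%) and zero RLU (-100%). Compounds were tested at final concentrations of up to 57.5 uM over 24 h at 37 degrees C. PTC124 at 50 uM final served as control inhibitor.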
NTMT1 inh = blocks human N-terminal methyltransferase 1 activity; NTMT1 MTase-Glo SAH luminescence, purified enzyme; AID 1645870; Q9BV86; Potency, µM (highest dose often 114 µM), for inactives: at the top dose activity change, negative = inhibition, usual class: inhibitors; 59,000 compounds, 2.5% hits;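 note: potency is the fitted concentration of half-maximal effect; plate controls were DMSO vehicle for no effect and no enzyme for full effect; nearly all actives have a fitted effect of over 65% in size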
GPR32 ag = GPR32 (DRV1) agonism, beta-arrestin recruitment; O75388; CHO-K1 GPR32 beta-arrestin PathHunter luminescence, 90 min; zero percent set by DMSO-only wells; activation, % at 76.9 µM; 48,000 compounds, 2.5% hits; AID 1346428;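 active = activation of at least 60% and not above a set upper limit, about 1 call in 100 departs from these limits; inconclusive = activation of 40% to 60%, or above that upper limit; inactive = activation under 40%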; note: 0% is about no effect
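Luminescent readout of beta-Gal complementation quantifies ligand-induced beta-arrestin association with GPR32 in CHO-K1 cells; 90 min compound incubation at 37 °C, detection 1 h at room temperature.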
SKOV3 invasion = inhibitors of ovarian cancer cell adhesion and invasion in omental model; SKOV3ip1-GFP adhesion/invasion on 3D omental model, fluorescence; Potency, µM (highest dose often 45.8 µM), without a hit: at the top dose activity change, negative = inhibition, most hits filed as inhibitors; 46,000 compounds, 0.1% hits; AID 1963576;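 note: potency is the fitted concentration of half-maximal effect; plate controls were DMSO wells for no effect and tomatine positive control wells for full effect; nearly all actives have a fitted effect of over 65% in size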
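Adhesion/invasion was scored as fixed GFP-labeled SKOV3ip1 cell counts (488/509 nm), normalized to DMSO and tomatine controls. Cancer cells in serum-free medium, with four compound doses (0.36-46 umol/L), sat 2 hr at RT then 16 hr at 37 C on a 48 hr fibroblast/mesothelial/ECM culture.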
HTT prom inh = inhibitors of huntingtin promoter activity | HEK293 HTT promoter firefly luciferase reporter, 24 h | Potency, µM (titrated, usually from 57.5 µM), without a hit: at the highest dose activity change, negative = inhibition, hits mostly inhibitors | 48,000 compounds, 0.93% hits; note: potency is the fitted concentration of half-maximal effect; nearly all actives have a fitted effect of over 50% in size
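HEK293 luciferase promoter-reporter cells (2,500/well) plated 24 h, then compounds added at up to 57.5 uM final for 24 h at 37 °C. Firefly luminescence by Dual-Glo, normalized to vehicle (0%) and zero RLU (-100%).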
Sfp qHTS opt = inhibitors of Bacillus subtilis Sfp PPTase, optimization followup. Potency, µM (doses to about 114 µM), for the others: at the top dose activity change, negative = inhibition, hits mostly inhibitors. purified Sfp PPTase enzyme activity, qHTS. 230 compounds, 78% hits. shares compounds with NTMT1 inh. AID 540350
Bsub HM489 growth = Sfp PPTase inhibitors: growth inhibition of B. subtilis HM489; 220 compounds, 50% hits; B. subtilis HM489 (acpS-) growth, BacTiter-Glo, 5 h; AID 540353; Potency, µM (series often up to 114 µM), for inactives: top-dose activity change, negative = inhibition, usual class: inhibitors; shares compounds with NTMT1 inh
Sfp gel opt = inhibits B. subtilis Sfp PPTase in gel assay | purified Sfp PPTase, gel-based product detection | shares compounds with NTMT1 inh | 220 compounds, 54% hits | AID 540355 | Potency, µM (top dose mostly 250 µM), for inactives: at the highest dose activity change, negative = inhibition, hits mostly inhibitors
Sfp inh gel = inhibits B. subtilis Sfp PPTase in gel-based assay; purified Sfp PPTase, gel-based product detection; shares compounds with NTMT1 inh; 45 compounds, 90% hits; Potency, µM (titrated, usually from 250 µM), for inactives: at the top dose activity change, negative = inhibition, most hits filed as inhibitors
Sfp inh SAR2 = inhibitors of Bacillus subtilis Sfp PPTase, SAR round 2. purified Sfp enzyme, PPTase activity, qHTS. 230 compounds, 87% hits. shares compounds with NTMT1 inh. AID 602370. Potency, µM (top dose mostly 57.1 µM), inactives show at the highest dose activity change, negative = inhibition, most hits filed as inhibitors
hGST A1-1 inh = hGST A1-1 enzyme inhibition, Sfp SAR counter-screen. 55 tested, under 10 active. shares compounds with NTMT1 inh. hGST A1-1 enzyme activity counter-screen, qHTS. Potency, µM (series often up to 114 µM), inactives show at the highest dose activity change, negative = inhibition, actives largely listed as inhibitors. AID 602391
HSD17B4 counter = counter-screen for HPGD inhibitors: human HSD17B4 inhibition | shares compounds with NTMT1 inh | purified HSD17B4, estradiol/NAD+, NADH fluorescence | Potency, µM (series often up to 57.1 µM), without a hit: at the top dose activity change, negative = inhibition, actives largely listed as inhibitors | 230 compounds, 10% hits | AID 743187
Target sequence (P51659 whole entry, looked up): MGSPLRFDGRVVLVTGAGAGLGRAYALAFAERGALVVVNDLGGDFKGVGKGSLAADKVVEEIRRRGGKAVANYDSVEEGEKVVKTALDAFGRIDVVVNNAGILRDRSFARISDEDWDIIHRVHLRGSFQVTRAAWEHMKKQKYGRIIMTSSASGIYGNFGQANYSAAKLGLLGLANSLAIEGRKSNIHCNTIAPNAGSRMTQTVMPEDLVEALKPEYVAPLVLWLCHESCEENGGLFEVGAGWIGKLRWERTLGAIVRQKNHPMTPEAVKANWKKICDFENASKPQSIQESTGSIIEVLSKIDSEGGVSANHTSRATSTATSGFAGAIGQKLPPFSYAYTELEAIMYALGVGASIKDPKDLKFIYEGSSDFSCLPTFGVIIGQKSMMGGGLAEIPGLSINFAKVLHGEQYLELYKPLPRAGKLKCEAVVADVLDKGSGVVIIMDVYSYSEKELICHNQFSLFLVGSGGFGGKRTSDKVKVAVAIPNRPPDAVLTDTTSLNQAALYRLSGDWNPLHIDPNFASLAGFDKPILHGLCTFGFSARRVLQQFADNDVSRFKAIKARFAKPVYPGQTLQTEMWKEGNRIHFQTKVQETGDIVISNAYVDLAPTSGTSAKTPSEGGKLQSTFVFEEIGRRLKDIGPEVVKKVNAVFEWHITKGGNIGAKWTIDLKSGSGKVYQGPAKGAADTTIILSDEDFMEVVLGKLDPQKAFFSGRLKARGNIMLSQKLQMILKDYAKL
ALDH1A1 counter = counter-screen for HPGD inhibitors: human ALDH1A1 inhibition; shares compounds with NTMT1 inh; recombinant ALDH1A1, NADH fluorescence, propionaldehyde/NAD+; Potency, µM (titrated, usually from 57.1 µM), inactives show at the highest dose activity change, negative = inhibition, actives largely listed as inhibitors; 230 compounds, 93% hits
Numbers without * were called inactive; i = inactive; ? = inconclusive; . = no result shown; [ ] = dose if it differs, or a comment. In the library only some 4.5% were active in any assay of this set; here they are far more common. Unless noted, calls come from the whole dose curve; as a rule, active = well fitted curve in the direction sought with a large enough effect; inconclusive = small, poorly fitted or top-dose-only effect, or another doubt; inactive = no such curve, though single readings can be large; an effect the other way counts as inactive or inconclusive.

SMILES	HTT-AS act	NTMT1 inh	GPR32 ag	SKOV3 invasion	HTT prom inh	Sfp qHTS opt	Bsub HM489 growth	Sfp gel opt	Sfp inh SAR2	HSD17B4 counter	ALDH1A1 counter	others
Cc1cc(C)nc(NC(=S)N2CCN(c3nncs3)CC2)c1	.	-25%[57.5 µM]	.	.	.	13µM*	?	32µM*	2.3µM*	0%	22µM*
COc1ccccc1CNC(=O)c1ccc2c(c1)nnn2C1CCCC1	21%	-5%	-10	5%	-1%	.	.	.	.	.	.
Cc1cccc(NC(=S)N2CCN(c3cccc(C(F)(F)F)c3)CC2)c1	.	.	.	.	.	4%	15%	1%	-20%	?	1.5µM*
COC(=O)c1ccccc1NC(=O)c1nc(S(=O)(=O)Cc2ccccc2F)ncc1Cl	-18%	6%	-9	4%	-8%	.	.	.	.	.	.
COc1ccc(C2C=C(c3ccccc3)Nc3nc(NS(=O)(=O)c4ccc(C)cc4)nn32)cc1 (stereo not given)	-13%	?	?	9%	-3%	.	.	.	.	.	.
Cc1ccnc(NC(=S)N2CCN(c3cccc(C(F)(F)F)n3)CC2)c1	.	?	.	.	.	1.5µM*	30µM*	7.9µM*	0.73µM*	-26%	22µM*
CCCCc1nn2c(C)c(-c3ccc(OCC)cc3)nc2s1	-1%	9%	5	i	-15%	.	.	.	.	.	.
Cc1ccnc(NC(=S)N2CCN(c3cccc(C(F)(F)F)c3)C[C@@H]2C)c1	.	.	.	.	.	5.9µM*	47µM*	?	11µM*	6%	24µM*
Cc1ccnc(NC(=S)N2CCCc3ccc(C(F)(F)F)cc32)c1	.	-6%	.	.	.	3%	?	0%	?	?	27µM*	Sfp inh gel=-2%;hGST A1-1 inh=?
Cn1nc(C(=O)N2CCN(c3ccccc3)CC2)c2c1-c1ccccc1SC2	-10%	5%	3	-8%	-15%	.	.	.	.	.	.
COc1ccc(CNC(=O)c2ccc3c(c2)N(Cc2ccccc2)C(=O)c2ccccc2S3=O)cc1 (stereo not given)	-16%	4%	0	-3%	-8%	.	.	.	.	.	.
